Measured values: PubChem BioAssay (NCATS)
Values joined by “and” are separate entries in the source; they are usually repeats but may differ in a detail not shown here. Equal values may be shown once. Results filed as inconclusive are left out. Active and inactive are the calls of the source. Unless noted, the call rests on the fitted dose curve; in most records, active means well fitted curve in the direction sought with a large enough effect; inconclusive means small, poorly fitted or top-dose-only effect, or another doubt; inactive means no such curve, though single readings can be large; an effect the other way counts as inactive or inconclusive.

Legend:
[1] = molecular target: Cytochrome P450 3A4 (Homo sapiens) (UniProt P08684); experiment: qHTS Assay for Inhibitors and Substrates of Cytochrome P450 3A4 (AID 884); further: series mostly up to about 57 µM; on the % scale 0 is the no-effect control and ±100 the full control effect; nearly all actives have a fitted effect of over 50% in size
Sequence of Cytochrome P450 3A4 (Homo sapiens) (P08684 whole entry, looked up): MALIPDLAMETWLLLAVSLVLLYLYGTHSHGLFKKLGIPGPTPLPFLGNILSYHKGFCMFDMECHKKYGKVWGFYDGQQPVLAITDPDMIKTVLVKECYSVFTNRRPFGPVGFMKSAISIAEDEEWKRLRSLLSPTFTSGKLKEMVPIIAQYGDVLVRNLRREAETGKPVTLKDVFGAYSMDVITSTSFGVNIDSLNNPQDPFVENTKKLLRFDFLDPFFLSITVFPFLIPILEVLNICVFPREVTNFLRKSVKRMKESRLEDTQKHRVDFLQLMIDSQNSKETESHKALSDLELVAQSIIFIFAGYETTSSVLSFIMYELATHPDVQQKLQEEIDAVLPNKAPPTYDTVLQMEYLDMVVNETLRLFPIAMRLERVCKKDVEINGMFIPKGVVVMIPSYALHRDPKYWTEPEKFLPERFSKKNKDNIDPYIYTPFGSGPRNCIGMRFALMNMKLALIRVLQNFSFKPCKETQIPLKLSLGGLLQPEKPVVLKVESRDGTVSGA
Summary of the method: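 20 nM human CYP3A4 with 25 uM Luciferin-PPXE (at KM) in 200 mM KPO4, preincubated 10 min with compound; NADPH regeneration started a 60 min RT reaction. Luciferin detected by luminescence, normalized to 57 uM ketoconazole as full inhibition.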

[2] = MultiTox-Fluor Cytotoxicity Assay - LYMP1-001 - Live Cells (AID 947);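 further: 0% = DMSO only and full inhibition = tetraoctylammonium bromide control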
[3] = Cell Viability - LYMP2-004 (AID 966);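 further: plate controls were DMSO only for no effect and tetraoctylammonium bromide control for full effect; nearly all actives have a fitted effect of over 65% in size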
Summary of the method: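 Acute toxicity is scored as a concentration-dependent drop in intracellular ATP, quantified by luciferase luminescence, in human lymphoblastoid cells exposed to compound for 24 hr. AC50 derives from Hill-equation modelling.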

[4] = Cell Viability - LYMP2-009 (AID 968);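 further: series mostly up to about 92 µM; cells exposed to compound for 24 h at 37 °C; 0% = DMSO alone and the full-kill end = tetraoctylammonium bromide at 92 µM; nearly all actives have a fitted effect of over 55% in size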
[5] = Cell Viability - LYMP2-012 (AID 982);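 further: cellular ATP by luciferase luminescence where a drop means cytotoxicity; cells exposed to compound for one day before reading; 0% = DMSO only and full loss = 92 µM tetraoctylammonium bromide; nearly all actives have a fitted effect of over 55% in size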
[6] = molecular target: Estrogen receptor (Homo sapiens) (UniProt P03372); experiment: qHTS assay for small molecule antagonists of estrogen receptor alpha signaling (AID 588513; active means well fitted curve in the direction sought with a large enough effect in the signal ratio, with a control signal flat, not every such curve was filed as active; the % refers to the signal ratio; further: on the % scale 0 is the no-effect control and ±100 the full control effect)
Sequence of Estrogen receptor (Homo sapiens) (P03372 whole entry, looked up): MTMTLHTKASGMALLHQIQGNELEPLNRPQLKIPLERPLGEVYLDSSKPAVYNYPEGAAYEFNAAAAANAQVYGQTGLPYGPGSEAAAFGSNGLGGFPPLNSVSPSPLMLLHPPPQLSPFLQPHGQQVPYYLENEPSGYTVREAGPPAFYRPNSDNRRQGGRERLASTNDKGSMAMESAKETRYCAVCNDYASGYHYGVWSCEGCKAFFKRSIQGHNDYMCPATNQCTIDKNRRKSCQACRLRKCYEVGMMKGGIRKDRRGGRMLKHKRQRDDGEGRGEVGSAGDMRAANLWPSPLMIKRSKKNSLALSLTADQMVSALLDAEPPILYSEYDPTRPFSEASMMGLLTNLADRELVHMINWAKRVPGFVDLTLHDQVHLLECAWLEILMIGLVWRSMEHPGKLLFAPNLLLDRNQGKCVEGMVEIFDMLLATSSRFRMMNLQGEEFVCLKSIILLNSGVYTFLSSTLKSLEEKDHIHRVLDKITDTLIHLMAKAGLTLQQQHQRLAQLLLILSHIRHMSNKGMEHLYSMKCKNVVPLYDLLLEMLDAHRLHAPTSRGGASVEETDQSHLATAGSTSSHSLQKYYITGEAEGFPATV
Summary of the method: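 Fluorescence from CCF4 substrate after 2 h at room temperature gave reporter activity; cells had been exposed to compound and 0.5nM 17-beta-estradiol for 18 h at 37 C. Hill-equation fitting yielded IC50 and maximal response.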

[7] = molecular target: Estrogen receptor (Homo sapiens) (UniProt P03372); experiment: qHTS assay for small molecule agonists of estrogen receptor alpha signaling (AID 588514; calls by dose curve;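 further: 0% = vehicle only and 100% = reference agonist; nearly all actives have a fitted effect of over 70% in size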)
Summary of the method: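 Reporter-gene assay. […] controls beta-lactamase in HEK 293 GripTite cells; after 18 hrs with compound, CCF4 substrate is added for 2 hrs and fluorescence is read.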

[8] = molecular target: Glucocorticoid receptor (Homo sapiens) (UniProt P04150); experiment: qHTS assay for small molecule agonists of glucocorticoid receptor signaling (AID 588532; active means well fitted curve in the direction sought with a large enough effect in the signal ratio, with a control signal flat; the % refers to the signal ratio;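 further: 100% = dexamethasone at 0.1 µM and 0% = DMSO only wells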); conditions: HeLa MMTV-bla, beta-lactamase ratio, agonist, 18 h; hits give high values; percent of dexamethasone control, DMSO zero
Sequence of Glucocorticoid receptor (Homo sapiens) (P04150 whole entry, looked up): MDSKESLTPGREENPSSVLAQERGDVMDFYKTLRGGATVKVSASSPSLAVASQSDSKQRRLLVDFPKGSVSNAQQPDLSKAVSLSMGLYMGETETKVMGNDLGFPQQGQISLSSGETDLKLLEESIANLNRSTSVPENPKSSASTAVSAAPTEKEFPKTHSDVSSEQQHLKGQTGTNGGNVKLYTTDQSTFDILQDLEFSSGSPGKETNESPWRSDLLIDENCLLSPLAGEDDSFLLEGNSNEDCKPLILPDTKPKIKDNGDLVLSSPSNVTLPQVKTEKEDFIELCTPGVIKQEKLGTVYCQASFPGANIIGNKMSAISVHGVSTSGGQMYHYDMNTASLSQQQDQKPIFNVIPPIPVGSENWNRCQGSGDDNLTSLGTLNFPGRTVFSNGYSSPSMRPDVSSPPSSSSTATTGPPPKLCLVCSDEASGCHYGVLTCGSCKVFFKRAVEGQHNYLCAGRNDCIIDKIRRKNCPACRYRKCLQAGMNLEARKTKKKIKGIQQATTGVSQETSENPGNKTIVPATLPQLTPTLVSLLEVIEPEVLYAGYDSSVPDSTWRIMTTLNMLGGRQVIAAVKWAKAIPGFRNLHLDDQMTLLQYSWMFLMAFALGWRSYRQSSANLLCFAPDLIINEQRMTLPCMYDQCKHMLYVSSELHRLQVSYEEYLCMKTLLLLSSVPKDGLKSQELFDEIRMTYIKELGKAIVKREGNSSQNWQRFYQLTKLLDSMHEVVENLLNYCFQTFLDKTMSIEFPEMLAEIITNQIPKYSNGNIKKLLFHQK
Summary of the method: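 MMTV-bla HeLa beta-lactamase reporter cells in 1% charcoal/dextran FBS medium, compounds up to 92 uM for 18 h at 37 C, CCF4 readout; normalized to 0.1 uM dexamethasone (100%), EC50 and efficacy from Hill fits.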

[9] = molecular target: Glucocorticoid receptor (Homo sapiens) (UniProt P04150); experiment: qHTS assay for small molecule antagonists of glucocorticoid receptor signaling (AID 588533; active means well fitted inhibition curve with a large enough effect in the signal ratio, with a control signal flat, not every such curve was filed as active; the % refers to the signal ratio;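 further: cells stimulated with 2 nM dexamethasone as agonist; on the % scale 0 is the no-effect control and ±100 the full control effect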)
Summary of the method: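 Antagonist-mode qHTS: compound titrations added to GRE-bla HeLa cells, then dexamethasone 2 nM final; 18 h, 37 C. CCF4 FRET fluorescence normalized to dexamethasone and DMSO; IC50 from Hill fit.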

[10] = molecular target: Peroxisome proliferator-activated receptor delta (Homo sapiens) (UniProt Q03181); experiment: qHTS assay for small molecule agonists of peroxisome proliferator-activated receptor delta signaling (AID 588534; calls by dose curve;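 further: 0% = DMSO basal wells and 100% = positive control agonist at 10 µM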)
Summary of the method: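 Reporter cells were plated and held 5 hrs at 37 C before compounds were added. After 18 hrs at 37 C, CCF4 dye was loaded for 2 hrs at RT and fluorescence measured.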

[11] = molecular target: Peroxisome proliferator-activated receptor gamma (Homo sapiens) (UniProt P37231); experiment: qHTS assay for small molecule agonists of peroxisome proliferator-activated receptor gamma signaling (AID 588536; active means well fitted curve in the direction sought with a large enough effect in the signal ratio, with a control signal flat, not every such curve was filed as active; the % refers to the signal ratio;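 further: 0% = DMSO basal wells and 100% = rosiglitazone at 2 µM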)
Sequence of Peroxisome proliferator-activated receptor gamma (Homo sapiens) (P37231 whole entry, looked up): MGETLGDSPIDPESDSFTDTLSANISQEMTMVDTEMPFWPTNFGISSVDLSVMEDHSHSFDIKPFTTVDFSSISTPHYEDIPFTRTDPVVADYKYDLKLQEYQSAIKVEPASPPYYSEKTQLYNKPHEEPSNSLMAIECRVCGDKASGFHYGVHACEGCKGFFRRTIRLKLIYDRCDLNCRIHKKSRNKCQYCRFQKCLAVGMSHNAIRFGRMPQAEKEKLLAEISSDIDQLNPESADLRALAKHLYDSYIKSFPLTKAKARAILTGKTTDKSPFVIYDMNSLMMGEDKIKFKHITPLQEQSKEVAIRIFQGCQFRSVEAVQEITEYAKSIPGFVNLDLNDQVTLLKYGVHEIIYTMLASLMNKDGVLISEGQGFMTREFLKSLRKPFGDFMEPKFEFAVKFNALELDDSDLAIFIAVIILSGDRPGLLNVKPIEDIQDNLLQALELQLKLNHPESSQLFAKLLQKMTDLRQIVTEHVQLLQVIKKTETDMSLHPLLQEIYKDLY
Summary of the method: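 HEK293 UAS-bla reporter line, 1% charcoal/dextran FBS; titration, 16 h, 37 C; CCF4 loading 2 h RT; fluorescence 460/530 nm. Normalized to rosiglitazone 2 uM = 100%, DMSO = 0%.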

[12] = molecular target: Thyroid hormone receptor beta (Homo sapiens) (UniProt P10828); experiment: qHTS assay for small molecule agonists of thyroid hormone receptor beta signaling (AID 588545; calls by dose curve)
Sequence of Thyroid hormone receptor beta (Homo sapiens) (P10828 whole entry, looked up): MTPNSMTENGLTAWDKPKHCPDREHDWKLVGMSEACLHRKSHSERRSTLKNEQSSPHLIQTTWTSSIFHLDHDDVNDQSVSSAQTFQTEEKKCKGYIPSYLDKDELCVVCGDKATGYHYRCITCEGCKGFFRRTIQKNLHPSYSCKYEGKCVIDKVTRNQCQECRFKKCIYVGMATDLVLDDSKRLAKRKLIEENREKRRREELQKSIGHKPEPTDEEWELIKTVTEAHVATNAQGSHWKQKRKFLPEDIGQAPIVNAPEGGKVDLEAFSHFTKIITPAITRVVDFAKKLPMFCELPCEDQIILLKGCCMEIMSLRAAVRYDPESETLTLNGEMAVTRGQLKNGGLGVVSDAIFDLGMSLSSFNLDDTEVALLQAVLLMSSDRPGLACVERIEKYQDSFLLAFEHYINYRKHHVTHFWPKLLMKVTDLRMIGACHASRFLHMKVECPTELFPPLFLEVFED
Summary of the method: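 Agonist-mode beta-lactamase reporter assay, HEK 293 cells, 2% charcoal/dextran FBS; cells plated 4 hrs, compound 18 hrs at 37 C, CCF4 2 hrs RT. Normalized to 10 nM T3 (100%) and DMSO (0%); Hill fit gives EC50, efficacy.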

[13] = molecular target: Thyroid hormone receptor beta (Homo sapiens) (UniProt P10828); experiment: qHTS assay for small molecule antagonists of thyroid hormone receptor beta signaling (AID 588547; active means well fitted inhibition curve with a large enough effect in the signal ratio, with a control signal flat, not every such curve was filed as active; the % refers to the signal ratio;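 further: cells stimulated with 0.4 nM T3 agonist during compound exposure; series mostly up to about 77 µM; on the % scale 0 is the no-effect control and ±100 the full control effect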); conditions: TR-UAS-bla HEK293, beta-lactamase ratio, antagonist mode, 18 h
Summary of the method: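 TR-UAS-bla GripTite HEK293 cells in 2% charcoal/dextran FBS medium; compounds 0.59 nM to 92 uM with T3 at 0.4nM final, 18 h at 37 C. Beta-lactamase read by CCF4 fluorescence (460/530 nm); Hill fits gave IC50 and efficacy.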

[14] = molecular target: Voltage-gated inwardly rectifying potassium channel KCNH2 (Homo sapiens) (UniProt Q12809); experiment: qHTS Assay for Small Molecule Inhibitors of the Human hERG Channel Activity (AID 588834);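 further: top concentration of the series differs between compounds; on the % scale 0 is the no-effect control and ±100 the full control effect; lower thallium flux fluorescence means stronger hERG block; nearly all actives have a fitted effect of over 50% in size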
Sequence of Voltage-gated inwardly rectifying potassium channel KCNH2 (Homo sapiens) (Q12809 whole entry, looked up): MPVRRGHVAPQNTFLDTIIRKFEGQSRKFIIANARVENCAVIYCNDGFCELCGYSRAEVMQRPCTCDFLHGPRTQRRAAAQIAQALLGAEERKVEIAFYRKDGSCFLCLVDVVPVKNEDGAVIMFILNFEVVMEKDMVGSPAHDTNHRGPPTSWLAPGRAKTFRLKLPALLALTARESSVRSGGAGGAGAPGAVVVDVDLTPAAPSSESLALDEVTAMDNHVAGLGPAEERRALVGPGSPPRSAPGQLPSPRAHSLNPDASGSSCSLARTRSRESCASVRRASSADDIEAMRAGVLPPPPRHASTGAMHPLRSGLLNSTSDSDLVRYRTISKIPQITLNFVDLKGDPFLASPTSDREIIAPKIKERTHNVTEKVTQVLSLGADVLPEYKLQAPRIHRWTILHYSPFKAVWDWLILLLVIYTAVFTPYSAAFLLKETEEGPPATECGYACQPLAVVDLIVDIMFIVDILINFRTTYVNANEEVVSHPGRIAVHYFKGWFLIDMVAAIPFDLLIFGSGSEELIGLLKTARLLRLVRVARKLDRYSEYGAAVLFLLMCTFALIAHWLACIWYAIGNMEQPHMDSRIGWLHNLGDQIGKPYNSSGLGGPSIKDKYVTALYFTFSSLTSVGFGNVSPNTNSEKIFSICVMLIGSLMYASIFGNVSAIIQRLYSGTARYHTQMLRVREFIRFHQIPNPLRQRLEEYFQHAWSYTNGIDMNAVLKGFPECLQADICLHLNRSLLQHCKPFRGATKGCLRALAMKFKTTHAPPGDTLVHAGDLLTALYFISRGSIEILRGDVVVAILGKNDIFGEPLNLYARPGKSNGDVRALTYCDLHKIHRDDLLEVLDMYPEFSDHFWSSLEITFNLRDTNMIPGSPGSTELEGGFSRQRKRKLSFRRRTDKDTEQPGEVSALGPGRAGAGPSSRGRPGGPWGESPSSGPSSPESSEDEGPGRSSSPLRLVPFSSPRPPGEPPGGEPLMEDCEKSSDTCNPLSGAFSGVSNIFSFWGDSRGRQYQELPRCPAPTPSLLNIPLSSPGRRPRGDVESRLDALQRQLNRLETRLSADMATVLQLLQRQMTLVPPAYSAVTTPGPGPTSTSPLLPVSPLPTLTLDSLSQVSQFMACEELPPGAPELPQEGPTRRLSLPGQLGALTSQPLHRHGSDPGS
Summary of the method: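 hERG-BacMam U2OS, 2000 cells/well; 0.7X FluxOR loading 1 hr RT dark; cpd ~10 min 37 °C; stim buffer; FDSS fluorescence 2 min @ 1 s; AC50 Hill fit.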

[15] = qHTS assay for small molecule activators of the p53 signaling pathway (AID 651743; active means well fitted activation curve with a large enough effect in the signal ratio, not every such curve was filed as active; the % refers to the signal ratio; further: series mostly up to about 92 µM; % of control where 0% means no effect); conditions: HCT-116 p53RE-bla, beta-lactamase FRET ratio, 16 h; activation: hits give high values
Summary of the method: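 HCT-116 p53RE-bla, 4,000 cells/well; 5 h settle; cpd/DMSO 16 h, 37 C; LiveBLAzer B/G 2 h RT; fluorescence intensity.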

[16] = molecular target: Nuclear receptor ROR-gamma (Homo sapiens) (UniProt P51449); experiment: qHTS assay for small molecule antagonists of the retinoid-related orphan receptor gamma (ROR-gamma) signaling pathway (AID 651802);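 further: CHO cells with doxycycline-induced ROR-gamma expression; series mostly up to about 92 µM; on the % scale 0 is the no-effect control and ±100 the full control effect; nearly all actives have a fitted effect of over 60% in size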
Sequence of Nuclear receptor ROR-gamma (Homo sapiens) (P51449 whole entry, looked up): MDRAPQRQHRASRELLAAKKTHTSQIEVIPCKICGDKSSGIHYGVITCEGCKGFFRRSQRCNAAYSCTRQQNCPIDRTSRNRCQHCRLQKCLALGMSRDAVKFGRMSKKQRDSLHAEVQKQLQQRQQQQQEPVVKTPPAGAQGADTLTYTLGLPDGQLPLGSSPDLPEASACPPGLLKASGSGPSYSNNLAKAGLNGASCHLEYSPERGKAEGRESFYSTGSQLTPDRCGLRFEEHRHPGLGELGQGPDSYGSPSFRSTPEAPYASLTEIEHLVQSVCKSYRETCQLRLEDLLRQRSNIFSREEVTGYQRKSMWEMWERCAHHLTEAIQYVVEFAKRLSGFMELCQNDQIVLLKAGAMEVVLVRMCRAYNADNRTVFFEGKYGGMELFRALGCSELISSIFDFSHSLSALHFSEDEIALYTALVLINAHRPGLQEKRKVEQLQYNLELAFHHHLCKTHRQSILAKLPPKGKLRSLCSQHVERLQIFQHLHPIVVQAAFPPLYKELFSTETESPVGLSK
Summary of the method: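 Antagonism is scored as a fall in luminescence from a RORE-luciferase reporter in CHO cells expressing ROR under a TET-inducible promoter, measured 16hr after doxycycline induction in the presence of compound.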

[17] = qHTS assay for small molecule antagonists of the retinoid-related orphan receptor gamma (ROR-gamma) signaling pathway - cell viability counter screen (AID 720652; active means well fitted curve in the direction sought with a large enough effect in the repeat runs; an effect the other way counts as inactive or inconclusive;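 further: CHO reporter cells with doxycycline-induced ROR-gamma expression; series mostly up to about 92 µM; compound exposure lasted 16 hr before ATP read; on the % scale 0 is the no-effect control and ±100 the full control effect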)
Summary of the method: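 Cytotoxicity is quantified via intracellular ATP (CellTiter-Glo luminescence) in doxycycline-induced CHO ROR response element-luciferase reporter cells treated with compound for 16 hr at 37 C, 5% CO2.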

[18] = molecular target: Nuclear receptor subfamily 1 group I member 2 (Rattus norvegicus) (UniProt Q9R1A7); experiment: qHTS assay for small molecule activators of the rat pregnane X receptor (rPXR) signaling pathway (AID 651751; call rule not given here; further: 0% is about no effect); conditions: rPXR reporter cells, luciferase (One-Glo), 24 h
Sequence of Nuclear receptor subfamily 1 group I member 2 (Rattus norvegicus) (Q9R1A7 whole entry, looked up): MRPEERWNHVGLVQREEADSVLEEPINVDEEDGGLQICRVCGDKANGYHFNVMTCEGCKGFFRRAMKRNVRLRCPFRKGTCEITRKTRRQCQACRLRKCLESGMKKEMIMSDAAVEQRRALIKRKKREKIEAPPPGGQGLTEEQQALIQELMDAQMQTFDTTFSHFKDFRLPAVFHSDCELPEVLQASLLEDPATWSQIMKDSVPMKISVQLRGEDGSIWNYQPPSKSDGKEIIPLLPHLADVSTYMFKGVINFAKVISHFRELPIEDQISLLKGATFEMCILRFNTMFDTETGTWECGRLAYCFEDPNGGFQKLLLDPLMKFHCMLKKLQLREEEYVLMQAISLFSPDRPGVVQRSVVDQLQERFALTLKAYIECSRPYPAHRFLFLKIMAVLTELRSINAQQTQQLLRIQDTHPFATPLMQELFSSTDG

[19] = Cell Viability - LYMP2-010 (AID 981);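 further: cells exposed to compound for 24 hours at 37 °C; on the % scale 0 is the no-effect control and ±100 the full control effect; nearly all actives have a fitted effect of over 55% in size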
Summary of the method: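 Acute toxicity is scored as a concentration-dependent loss of cellular ATP in human lymphoblastoid cells after 24 hr compound exposure in complete medium. Tetraoctylammonium bromide is the positive control.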

[20] = qHTS assay for small molecule activators of the human pregnane X receptor (PXR) signaling pathway (AID 720659; call rule not given here; further: 0% is about no effect)

Cc1ccc(O)c(C)c1
inactive: Potency [1] | Potency [2] | Potency [3] | Potency [4] | Potency [5] | Potency [6] | Potency [7] | activation [8] 12.9% and 20.9% | Potency [9] | outcome [10] | outcome [11] | outcome [12] | activity change % (negative = inhibition) [13] 2.23% and -13.2% and -16.1% | Potency [14] | activation [15] -2.98% and 8.45% and 2.43% | Potency [16] | Potency [17] | max response [18] -2.91% and 1.12% and -5.05%

CCOc1ccc(N)cc1
inactive: Potency [3] | Potency [4] | Potency [19] | Potency [5] | Potency [6] | Potency [7] | activation [8] 2.46% | Potency [9] | outcome [10] | outcome [12] | activity change % (negative = inhibition) [13] -6.64% | Potency [14] | activation [15] 1.96% | Potency [16] | Potency [17] | max response [18] 3.36% | outcome [20]

c1ccc(OP(Oc2ccccc2)Oc2ccccc2)cc1
inactive: Potency [1] | Potency [2] | Potency [3] | Potency [4] | Potency [19] | Potency [5] | Potency [6] | Potency [7] | activation [8] 10.9% and -3.42% | Potency [9] | outcome [11] | outcome [12] | activity change % (negative = inhibition) [13] 5.76% | Potency [14] | activation [15] -2.41% and -6.19% | Potency [16] | Potency [17] | max response [18] 0.576% and -1.05% | outcome [20]

S=C=Nc1cccc2ccccc12
inactive: Potency [2] | Potency [3] | Potency [4] | Potency [19] | Potency [5] | Potency [6] | Potency [7] | activation [8] 2.48% | Potency [9] | outcome [10] | outcome [11] | outcome [12] | activity change % (negative = inhibition) [13] -1.91% | Potency [14] | activation [15] 3.44% | Potency [16] | Potency [17] | max response [18] 5.78%

Cc1cccc(C#N)c1
inactive: Potency [1] | Potency [2] | Potency [3] | Potency [4] | Potency [19] | Potency [5] | Potency [6] | Potency [7] | activation [8] -3.56% | Potency [9] | outcome [10] | outcome [11] | outcome [12] | activity change % (negative = inhibition) [13] 7.42% | Potency [14] | activation [15] -3.72% | Potency [16] | Potency [17] | max response [18] -0.906% | outcome [20]

Cc1cccc([N+](=O)[O-])c1
inactive: Potency [2] | Potency [3] | Potency [4] | Potency [19] | Potency [5] | Potency [6] | Potency [7] | activation [8] 4.17% and -5.85% | Potency [9] | outcome [10] | outcome [11] | Potency [14] | activation [15] -0.671% | Potency [17]
